The results in this text go back to article PMC7819943, “Rice protein-binding microarrays: a tool to detect cis-acting elements near promoter regions in rice”.

In all, about 39,000 sequences were measured (“fluorescence intensity (a.u.)”: median about 4,300, highest 2% from about 39,000 on). This is one part of a sample in which the highest values are shown more often than they occur.

In the experiment the target is T1, OsSMF1 (Oryza sativa, UniProt Q6ZLB0 1-436).
T1 sequence: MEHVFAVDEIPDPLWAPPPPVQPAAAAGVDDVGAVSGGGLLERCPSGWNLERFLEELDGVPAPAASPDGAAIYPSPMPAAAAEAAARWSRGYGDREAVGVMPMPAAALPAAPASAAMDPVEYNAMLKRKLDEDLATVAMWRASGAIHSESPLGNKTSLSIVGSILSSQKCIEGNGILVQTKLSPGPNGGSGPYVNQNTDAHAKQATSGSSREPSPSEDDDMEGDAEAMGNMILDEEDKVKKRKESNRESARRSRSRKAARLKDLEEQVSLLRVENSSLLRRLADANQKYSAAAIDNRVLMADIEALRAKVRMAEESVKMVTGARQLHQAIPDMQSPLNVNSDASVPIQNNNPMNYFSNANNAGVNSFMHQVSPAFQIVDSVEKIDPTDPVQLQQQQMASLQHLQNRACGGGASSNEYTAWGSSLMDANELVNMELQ
The experiment in a line: protein-binding microarray (RPBM); PBS, 2% BSA, 51.3 ng/ul salmon testes DNA, 50 uM zinc acetate, 200 nM TF, 25 C, 1 h; high values mean tight binding. The conditions noted are these: protein: recombinant; tags: N-terminal polyhistidine and DsRed monomer fusion (pET32a); chain copies: 2; label: CyDye5-dUTP incorporated in the synthesized complementary strand; 3' TTTTT single-stranded linker to array surface; dsDNA, one strand shown. A digest of the protocol: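 Transcription factors were each fused at the N-terminus to a polyhistidine tag plus DsRed and expressed in E. coli BL21-CodonPlus before Ni–NTA purification. Binding to a double-stranded custom Agilent array was carried out with 200 nM protein at 25 °C for 1 h in PBS, 2% BSA, salmon testes DNA and 50 µM zinc acetate. The binding signal is per-feature fluorescence intensity, in arbitrary units, on an Axon 4000B scanner.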
Regarding “GCCACTTGCCCAGGTCACGCACACATTATTGAGCGAGCGACGGAGTCACCTAGTGCAG”, the binding signal was 4590 fluorescence intensity (a.u.).
With “GAAACTCTAAATCTGCCATTACCCCAAGTACATCATTAGTCGGAGTCACCTAGTGCAG”, the binding signal is 3310 fluorescence intensity (a.u.).
The value for “GGTATTGCTGTATTTATTTTGGTGTGGTTGAGAGTCTAGTCGGAGTCACCTAGTGCAG” was 4096 fluorescence intensity (a.u.); that for “GCCGCCCGCGCGCGACCGCGTGACGTCGCAGCCGCACCGACGGAGTCACCTAGTGCAG” was 6080 fluorescence intensity (a.u.); that for “GAGCTTCTGACTCATCTTTACTAGGAAGGGTCTTTTCAAGCGGAGTCACCTAGTGCAG” was 39100 fluorescence intensity (a.u.).
Turning to “ATCTTGCCGAAGTTGTTGGTGACGAAGTCGAGGCTGCCGACGGAGTCACCTAGTGCAG”, the binding signal was 3180 fluorescence intensity (a.u.).
Turning to “CCCACATCGCTCCGCGTCATTAGATTTAGCACTTTATCTTCGGAGTCACCTAGTGCAG”, the binding signal was 5240 fluorescence intensity (a.u.).
The figure for “GTTTTGTGATTTGGTACATGTGGTAGCATTCACCAAATGTCGGAGTCACCTAGTGCAG” is 39600 fluorescence intensity (a.u.); for “ATGGGGTGGATGCGTCAGAATTTACATAGGCACGGAACGTCGGAGTCACCTAGTGCAG” it is 5800 fluorescence intensity (a.u.); for “TTCTCCCACCGCATCCTCTCTCCCCTTGAGTATTTACTTTCGGAGTCACCTAGTGCAG” it is 3420 fluorescence intensity (a.u.).
As to “CTCTCTCTCGGCTTCCACTCCCGTCTCCTCGTCTCCTCGCCGGAGTCACCTAGTGCAG”, the binding signal is 4090 fluorescence intensity (a.u.).
“AGCTCACCGCATTGTAAAGGCCCTTACTAATCTTAGCAAGCGGAGTCACCTAGTGCAG”: the binding signal is 40300 fluorescence intensity (a.u.).
On to “TTCGGCGCAAATTTCTAATCATGATGTAATATAATTAGCTCGGAGTCACCTAGTGCAG”, for which the binding signal was 3270 fluorescence intensity (a.u.).
As to “AGAGGTACGTAAAATGACACATGTGCCTCTTCATACGCTCCGGAGTCACCTAGTGCAG”, the binding signal was 3150 fluorescence intensity (a.u.).
The value for “TGTCGGTACTTTCATACGTCATCTATGTATGAGTCGGTTTCGGAGTCACCTAGTGCAG” was 10600 fluorescence intensity (a.u.); that for “TTATTATTATTGGATGGTTAGATGACAAATCCAACCTCACCGGAGTCACCTAGTGCAG” was 3640 fluorescence intensity (a.u.).
The figure for “CTCTCCTACAATAGGATGGACTATGTGACGTAGCACAATGCGGAGTCACCTAGTGCAG” is 7860 fluorescence intensity (a.u.).
For the sequence “ATCAAAGAGGATTCTGTATTGTATTGGCAACAACCGAAAACGGAGTCACCTAGTGCAG”, the binding signal was 13800 fluorescence intensity (a.u.).
For the sequence “GGTCCCTCAGCGGTTTTGGCTGACGTGGCGCATACGTGGCCGGAGTCACCTAGTGCAG”, the binding signal was 51700 fluorescence intensity (a.u.).
As to “GGAAGGAGACTGCTTGGTCACTAATTTAATCTGCTACTACCGGAGTCACCTAGTGCAG”, the binding signal was 3140 fluorescence intensity (a.u.).
Turning to “TTAGCAACCTATCGTCATAGAGAGACCCAATGAACCCTTGCGGAGTCACCTAGTGCAG”, the binding signal was 3860 fluorescence intensity (a.u.).
The value for “GAACGGGACCAGCTACTATAGTGAAATTTAGATTTCAAAGCGGAGTCACCTAGTGCAG” was 42200 fluorescence intensity (a.u.); that for “ACCAACGAACGGACGCTGTCATGTCACCTCTCTTAATCTTCGGAGTCACCTAGTGCAG” was 3740 fluorescence intensity (a.u.).
With “CACGATCCATCATATCGCTTGAGCTAGCCACAACACACAACGGAGTCACCTAGTGCAG”, the binding signal is 22100 fluorescence intensity (a.u.).
With “TTAAATGAATCATTTTGTTCCTATTTCTAAAATAAACTATCGGAGTCACCTAGTGCAG”, the binding signal was 3380 fluorescence intensity (a.u.).
Turning to “CGTCCGTGCGAATGATTGCATCTGCGCGAGCGACGCCGTTCGGAGTCACCTAGTGCAG”, the binding signal is 3430 fluorescence intensity (a.u.).
The figure for “ATCATCTAGTTAAGACTGTTTGTATGCAACTATGCATGTACGGAGTCACCTAGTGCAG” is 31400 fluorescence intensity (a.u.); for “ATTATTCATAAGCTGAATATTCTTATTCATACATTCGGATCGGAGTCACCTAGTGCAG” it is 6460 fluorescence intensity (a.u.).
Regarding “AAACGGATAAGTTAGTAAGTAATTTCTTCCCTCCTAATTTCGGAGTCACCTAGTGCAG”, the binding signal was 45900 fluorescence intensity (a.u.).
On to “TTGTACCAGCTAACTCATCACCACGCAGGCCAGAGTAGTACGGAGTCACCTAGTGCAG”, for which the binding signal is 45900 fluorescence intensity (a.u.).
With “CAATCCCCTAGCCTCGCCACCCGCCACGTGTCGTCCCGCGCGGAGTCACCTAGTGCAG”, the binding signal is 13500 fluorescence intensity (a.u.).
Turning to “CCCAAGGAGGATGAGGTGGAGGTGGGAGTGCGCATTGAGGCGGAGTCACCTAGTGCAG”, the binding signal was 4880 fluorescence intensity (a.u.).
As for “TTGCAAACACAGGAATTACCGTTTGATTGAACCACAGGAACGGAGTCACCTAGTGCAG”, the binding signal was 12300 fluorescence intensity (a.u.).
In the case of “GACCCAGCAAGCAAGAGCGTCTAGTCACCTCAACCACGAACGGAGTCACCTAGTGCAG”, the binding signal is 6180 fluorescence intensity (a.u.).
Take “ATATCGACTACACACTGTTCTTGGCTACATCGATTGATTGCGGAGTCACCTAGTGCAG”: the binding signal is 4840 fluorescence intensity (a.u.).
“CGAAGACTAAGTCAACACCACCACGTAGTCGCCACATCAGCGGAGTCACCTAGTGCAG”: the binding signal is 8880 fluorescence intensity (a.u.).
Regarding “TGTGTACGTCACATCCTAATTAACATCAACTTGATAAAATCGGAGTCACCTAGTGCAG”, the binding signal is 7900 fluorescence intensity (a.u.).
Turning to “CCTTTCCCTCTCCACTCTCCACCATCCTCTGCAGCTGACTCGGAGTCACCTAGTGCAG”, the binding signal was 3330 fluorescence intensity (a.u.).
“TGATTAAAGTATTCTTATTTCTCTTTTGAGCAATATCTAACGGAGTCACCTAGTGCAG”: the binding signal is 21900 fluorescence intensity (a.u.).
For “CTAATTGAAATCACAAATGCTGAGTTGCTGACATGCACCACGGAGTCACCTAGTGCAG”, the binding signal was 4570 fluorescence intensity (a.u.).
The figure for “CACGAGCTGGTGGGCATCGAGGACTCCACACACGCGCATCCGGAGTCACCTAGTGCAG” is 42800 fluorescence intensity (a.u.); for “ATACCGGTGCGTTACAACGAGGTGAATGTTATTTTAATTTCGGAGTCACCTAGTGCAG” it is 25200 fluorescence intensity (a.u.).
